What was measured:
Experiment in all cases: log2 ratio of Biotin-Ahx-Ub-VS probe labelling (fragment/DMSO); higher = less target engagement (more negative = stronger competition), active = hit call of the paper (q ≤ 0.05, log2 ratio ≤ -1)
Conditions in all cases: compound concentration: 200 uM; treatment time: 3 h
[1] = target: T1, USP42 (UniProt Q9H9J4)
T1 sequence (whole entry): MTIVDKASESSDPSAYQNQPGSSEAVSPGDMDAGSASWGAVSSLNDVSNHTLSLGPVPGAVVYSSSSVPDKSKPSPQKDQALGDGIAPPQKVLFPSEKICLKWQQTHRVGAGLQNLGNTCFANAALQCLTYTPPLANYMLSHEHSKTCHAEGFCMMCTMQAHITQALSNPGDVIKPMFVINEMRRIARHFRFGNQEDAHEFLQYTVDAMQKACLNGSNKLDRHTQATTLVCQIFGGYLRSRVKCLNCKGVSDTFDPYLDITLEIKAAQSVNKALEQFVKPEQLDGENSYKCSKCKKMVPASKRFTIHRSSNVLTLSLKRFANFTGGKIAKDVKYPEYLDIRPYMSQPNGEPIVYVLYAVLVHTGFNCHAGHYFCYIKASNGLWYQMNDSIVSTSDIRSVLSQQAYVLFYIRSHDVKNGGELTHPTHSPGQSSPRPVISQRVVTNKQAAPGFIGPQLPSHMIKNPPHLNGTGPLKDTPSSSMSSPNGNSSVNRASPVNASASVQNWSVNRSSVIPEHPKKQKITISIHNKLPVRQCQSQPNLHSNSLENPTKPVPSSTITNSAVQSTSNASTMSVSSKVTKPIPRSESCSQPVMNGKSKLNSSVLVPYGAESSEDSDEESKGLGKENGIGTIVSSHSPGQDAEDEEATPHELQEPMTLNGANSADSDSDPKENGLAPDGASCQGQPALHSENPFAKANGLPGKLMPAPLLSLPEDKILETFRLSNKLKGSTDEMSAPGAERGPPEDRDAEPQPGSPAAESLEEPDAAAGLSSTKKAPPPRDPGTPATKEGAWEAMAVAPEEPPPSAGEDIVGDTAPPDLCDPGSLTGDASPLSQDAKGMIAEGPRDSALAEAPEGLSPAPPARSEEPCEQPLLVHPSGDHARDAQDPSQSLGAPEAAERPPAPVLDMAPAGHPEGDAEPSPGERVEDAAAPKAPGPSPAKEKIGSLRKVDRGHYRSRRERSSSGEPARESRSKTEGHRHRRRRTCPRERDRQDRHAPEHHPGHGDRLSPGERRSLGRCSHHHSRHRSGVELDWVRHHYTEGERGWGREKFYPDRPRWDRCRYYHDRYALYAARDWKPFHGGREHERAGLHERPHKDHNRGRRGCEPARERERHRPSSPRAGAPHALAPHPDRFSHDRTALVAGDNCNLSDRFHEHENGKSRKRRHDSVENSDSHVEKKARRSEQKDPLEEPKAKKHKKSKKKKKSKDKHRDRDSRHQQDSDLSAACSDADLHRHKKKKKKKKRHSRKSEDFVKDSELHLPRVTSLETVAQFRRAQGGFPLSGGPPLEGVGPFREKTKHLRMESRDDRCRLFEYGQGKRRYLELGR
In short: (§1)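 Labelled DUBs from HEK293T lysate were NeutrAvidin-enriched, digested with LysC and trypsin, and run by diaPASEF LC-MS/MS. Before that, each 495 µg sample in Tris/CHAPS/IGEPAL buffer with protease inhibitors was treated in triplicate with fragment at 200 µM or vehicle for 3 h, then with Biotin-Ahx-Ub-VS at 0.5 µM final for 1 h. Values are average log2 ratios of fragment over vehicle by unpaired t-test, based on global-median-normalised Spectronaut label-free quantities from proteins with ≥2 unique peptides.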

[2] = target: USP46 (UniProt P62068)
In short: as §1

[3] = target: T2, USP47 (UniProt Q96K76)
T2 sequence (whole entry): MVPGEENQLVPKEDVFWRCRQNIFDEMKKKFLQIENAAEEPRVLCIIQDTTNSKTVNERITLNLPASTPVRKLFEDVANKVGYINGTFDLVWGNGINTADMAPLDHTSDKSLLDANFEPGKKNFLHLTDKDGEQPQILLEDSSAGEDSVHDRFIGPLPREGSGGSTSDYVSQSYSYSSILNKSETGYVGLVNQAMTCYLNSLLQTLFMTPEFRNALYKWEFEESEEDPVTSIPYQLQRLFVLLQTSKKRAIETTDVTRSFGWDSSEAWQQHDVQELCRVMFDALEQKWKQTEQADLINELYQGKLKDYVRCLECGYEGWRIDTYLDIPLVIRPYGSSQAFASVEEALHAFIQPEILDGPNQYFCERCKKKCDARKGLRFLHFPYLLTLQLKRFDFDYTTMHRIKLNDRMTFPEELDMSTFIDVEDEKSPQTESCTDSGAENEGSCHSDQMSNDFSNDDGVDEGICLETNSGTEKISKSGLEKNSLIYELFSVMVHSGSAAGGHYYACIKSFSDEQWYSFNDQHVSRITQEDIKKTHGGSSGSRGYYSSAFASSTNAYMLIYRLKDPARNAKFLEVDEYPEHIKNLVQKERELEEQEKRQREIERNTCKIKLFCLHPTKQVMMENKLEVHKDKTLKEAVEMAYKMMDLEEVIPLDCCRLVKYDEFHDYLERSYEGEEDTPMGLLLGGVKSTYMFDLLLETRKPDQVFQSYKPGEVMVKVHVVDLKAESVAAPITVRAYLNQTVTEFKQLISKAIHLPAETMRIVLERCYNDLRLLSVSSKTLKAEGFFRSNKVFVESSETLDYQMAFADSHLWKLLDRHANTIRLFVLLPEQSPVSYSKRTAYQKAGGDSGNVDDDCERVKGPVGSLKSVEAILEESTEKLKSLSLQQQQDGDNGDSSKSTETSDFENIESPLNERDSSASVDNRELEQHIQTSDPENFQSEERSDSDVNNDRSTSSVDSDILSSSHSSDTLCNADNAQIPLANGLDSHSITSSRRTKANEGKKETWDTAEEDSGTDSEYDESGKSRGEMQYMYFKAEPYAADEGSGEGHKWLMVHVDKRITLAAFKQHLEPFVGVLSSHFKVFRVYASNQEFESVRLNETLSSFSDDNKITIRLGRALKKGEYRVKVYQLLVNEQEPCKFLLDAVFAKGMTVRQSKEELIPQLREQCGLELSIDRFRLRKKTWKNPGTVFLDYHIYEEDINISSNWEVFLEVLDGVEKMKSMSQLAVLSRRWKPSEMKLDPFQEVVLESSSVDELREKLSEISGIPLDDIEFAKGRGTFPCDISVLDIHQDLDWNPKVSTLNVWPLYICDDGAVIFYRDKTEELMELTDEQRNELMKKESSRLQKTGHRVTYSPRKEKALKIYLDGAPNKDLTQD
In short: as §1

[4] = target: T3, USP48 (UniProt Q86UV5)
T3 sequence (whole entry): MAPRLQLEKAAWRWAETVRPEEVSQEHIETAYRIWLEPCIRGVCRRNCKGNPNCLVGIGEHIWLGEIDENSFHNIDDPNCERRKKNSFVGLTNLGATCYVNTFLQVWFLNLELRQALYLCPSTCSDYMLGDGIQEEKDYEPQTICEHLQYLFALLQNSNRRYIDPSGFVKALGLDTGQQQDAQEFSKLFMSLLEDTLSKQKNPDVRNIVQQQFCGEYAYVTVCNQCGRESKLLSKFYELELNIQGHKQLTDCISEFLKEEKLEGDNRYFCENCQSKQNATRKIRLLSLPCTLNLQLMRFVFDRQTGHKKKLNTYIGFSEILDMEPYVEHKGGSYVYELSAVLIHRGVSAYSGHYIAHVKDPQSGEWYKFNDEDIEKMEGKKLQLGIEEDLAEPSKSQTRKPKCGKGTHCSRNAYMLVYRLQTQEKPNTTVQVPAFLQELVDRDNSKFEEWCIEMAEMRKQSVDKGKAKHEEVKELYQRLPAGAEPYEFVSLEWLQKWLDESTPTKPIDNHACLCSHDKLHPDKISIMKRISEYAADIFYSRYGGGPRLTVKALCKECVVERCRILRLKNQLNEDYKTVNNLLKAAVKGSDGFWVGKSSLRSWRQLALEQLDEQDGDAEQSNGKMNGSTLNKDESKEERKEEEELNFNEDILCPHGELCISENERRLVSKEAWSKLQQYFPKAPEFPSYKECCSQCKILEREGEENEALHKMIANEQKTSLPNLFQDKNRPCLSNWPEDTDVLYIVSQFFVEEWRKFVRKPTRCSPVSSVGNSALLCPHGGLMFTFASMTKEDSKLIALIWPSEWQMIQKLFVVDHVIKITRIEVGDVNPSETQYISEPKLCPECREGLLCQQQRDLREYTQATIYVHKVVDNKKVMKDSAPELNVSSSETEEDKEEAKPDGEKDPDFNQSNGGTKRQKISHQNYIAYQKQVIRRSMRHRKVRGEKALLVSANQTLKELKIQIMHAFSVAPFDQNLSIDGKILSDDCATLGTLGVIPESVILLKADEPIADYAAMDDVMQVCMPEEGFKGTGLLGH
In short: as §1

[5] = target: T4, USP5 (UniProt P45974)
T4 sequence (whole entry): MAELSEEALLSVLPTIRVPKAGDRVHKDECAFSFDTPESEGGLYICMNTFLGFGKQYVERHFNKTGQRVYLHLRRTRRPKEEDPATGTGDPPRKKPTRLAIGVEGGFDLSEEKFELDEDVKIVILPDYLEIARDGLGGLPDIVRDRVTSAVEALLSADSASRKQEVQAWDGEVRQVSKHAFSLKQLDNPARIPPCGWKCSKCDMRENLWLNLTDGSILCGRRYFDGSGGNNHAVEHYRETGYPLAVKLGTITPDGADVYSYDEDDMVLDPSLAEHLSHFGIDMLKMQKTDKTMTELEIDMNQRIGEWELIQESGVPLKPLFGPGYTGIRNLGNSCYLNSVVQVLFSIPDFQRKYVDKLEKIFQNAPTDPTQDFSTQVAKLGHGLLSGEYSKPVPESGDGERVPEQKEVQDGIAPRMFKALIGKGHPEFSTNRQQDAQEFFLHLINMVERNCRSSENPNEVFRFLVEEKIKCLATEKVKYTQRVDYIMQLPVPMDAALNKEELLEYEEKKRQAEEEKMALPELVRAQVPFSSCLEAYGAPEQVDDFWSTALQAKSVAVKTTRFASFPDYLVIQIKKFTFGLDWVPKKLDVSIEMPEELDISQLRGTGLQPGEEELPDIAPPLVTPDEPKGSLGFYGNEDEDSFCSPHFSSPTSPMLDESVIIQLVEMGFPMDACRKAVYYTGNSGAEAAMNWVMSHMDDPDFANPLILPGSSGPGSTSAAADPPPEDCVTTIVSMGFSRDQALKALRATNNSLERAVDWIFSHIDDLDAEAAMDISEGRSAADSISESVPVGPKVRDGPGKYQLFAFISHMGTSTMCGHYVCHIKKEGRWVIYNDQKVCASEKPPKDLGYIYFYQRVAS
In short: as §1

[6] = target: USP54 (UniProt Q70EL1)
In short: as §1

[7] = target: USP7 (UniProt Q93009)
In short: as §1

[8] = target: T5, USP8 (UniProt P40818)
T5 sequence (whole entry): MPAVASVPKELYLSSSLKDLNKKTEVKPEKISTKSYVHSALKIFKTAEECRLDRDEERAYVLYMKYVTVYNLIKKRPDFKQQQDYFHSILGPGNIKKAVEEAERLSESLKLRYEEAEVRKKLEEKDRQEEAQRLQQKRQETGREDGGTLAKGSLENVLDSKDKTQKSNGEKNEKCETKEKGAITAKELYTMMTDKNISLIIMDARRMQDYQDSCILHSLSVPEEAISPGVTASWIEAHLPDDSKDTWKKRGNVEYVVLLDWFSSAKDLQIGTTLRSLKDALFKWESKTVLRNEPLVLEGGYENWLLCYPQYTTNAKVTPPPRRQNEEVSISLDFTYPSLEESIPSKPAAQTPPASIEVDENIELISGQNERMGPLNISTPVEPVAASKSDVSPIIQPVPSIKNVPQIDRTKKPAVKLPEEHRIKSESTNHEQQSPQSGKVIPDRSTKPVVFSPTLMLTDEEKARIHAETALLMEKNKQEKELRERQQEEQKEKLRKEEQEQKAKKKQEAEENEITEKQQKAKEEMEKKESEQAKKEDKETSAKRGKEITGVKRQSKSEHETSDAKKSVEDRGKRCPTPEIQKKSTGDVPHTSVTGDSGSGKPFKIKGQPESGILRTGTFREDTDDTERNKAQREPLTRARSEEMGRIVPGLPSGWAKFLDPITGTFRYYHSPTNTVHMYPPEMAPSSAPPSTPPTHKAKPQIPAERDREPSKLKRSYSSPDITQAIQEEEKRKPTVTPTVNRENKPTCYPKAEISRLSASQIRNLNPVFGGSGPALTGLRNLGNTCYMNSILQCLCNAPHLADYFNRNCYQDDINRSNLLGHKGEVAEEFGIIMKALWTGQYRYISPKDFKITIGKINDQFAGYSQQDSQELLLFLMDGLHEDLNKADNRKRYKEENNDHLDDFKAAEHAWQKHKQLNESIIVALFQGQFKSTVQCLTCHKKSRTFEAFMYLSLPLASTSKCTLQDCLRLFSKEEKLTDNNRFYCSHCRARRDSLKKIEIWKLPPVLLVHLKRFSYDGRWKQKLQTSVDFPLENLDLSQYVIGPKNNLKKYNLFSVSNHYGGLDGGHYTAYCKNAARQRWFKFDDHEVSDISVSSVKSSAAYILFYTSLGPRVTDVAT
In short: as §1

[9] = target: USP9X (UniProt Q93008)
In short: as §1

[10] = target: UniProt O00487
In short: as §1

Measured: log2 ratio of Biotin-Ahx-Ub-VS probe labelling

Sequence of USP54 (Q70EL1 whole entry): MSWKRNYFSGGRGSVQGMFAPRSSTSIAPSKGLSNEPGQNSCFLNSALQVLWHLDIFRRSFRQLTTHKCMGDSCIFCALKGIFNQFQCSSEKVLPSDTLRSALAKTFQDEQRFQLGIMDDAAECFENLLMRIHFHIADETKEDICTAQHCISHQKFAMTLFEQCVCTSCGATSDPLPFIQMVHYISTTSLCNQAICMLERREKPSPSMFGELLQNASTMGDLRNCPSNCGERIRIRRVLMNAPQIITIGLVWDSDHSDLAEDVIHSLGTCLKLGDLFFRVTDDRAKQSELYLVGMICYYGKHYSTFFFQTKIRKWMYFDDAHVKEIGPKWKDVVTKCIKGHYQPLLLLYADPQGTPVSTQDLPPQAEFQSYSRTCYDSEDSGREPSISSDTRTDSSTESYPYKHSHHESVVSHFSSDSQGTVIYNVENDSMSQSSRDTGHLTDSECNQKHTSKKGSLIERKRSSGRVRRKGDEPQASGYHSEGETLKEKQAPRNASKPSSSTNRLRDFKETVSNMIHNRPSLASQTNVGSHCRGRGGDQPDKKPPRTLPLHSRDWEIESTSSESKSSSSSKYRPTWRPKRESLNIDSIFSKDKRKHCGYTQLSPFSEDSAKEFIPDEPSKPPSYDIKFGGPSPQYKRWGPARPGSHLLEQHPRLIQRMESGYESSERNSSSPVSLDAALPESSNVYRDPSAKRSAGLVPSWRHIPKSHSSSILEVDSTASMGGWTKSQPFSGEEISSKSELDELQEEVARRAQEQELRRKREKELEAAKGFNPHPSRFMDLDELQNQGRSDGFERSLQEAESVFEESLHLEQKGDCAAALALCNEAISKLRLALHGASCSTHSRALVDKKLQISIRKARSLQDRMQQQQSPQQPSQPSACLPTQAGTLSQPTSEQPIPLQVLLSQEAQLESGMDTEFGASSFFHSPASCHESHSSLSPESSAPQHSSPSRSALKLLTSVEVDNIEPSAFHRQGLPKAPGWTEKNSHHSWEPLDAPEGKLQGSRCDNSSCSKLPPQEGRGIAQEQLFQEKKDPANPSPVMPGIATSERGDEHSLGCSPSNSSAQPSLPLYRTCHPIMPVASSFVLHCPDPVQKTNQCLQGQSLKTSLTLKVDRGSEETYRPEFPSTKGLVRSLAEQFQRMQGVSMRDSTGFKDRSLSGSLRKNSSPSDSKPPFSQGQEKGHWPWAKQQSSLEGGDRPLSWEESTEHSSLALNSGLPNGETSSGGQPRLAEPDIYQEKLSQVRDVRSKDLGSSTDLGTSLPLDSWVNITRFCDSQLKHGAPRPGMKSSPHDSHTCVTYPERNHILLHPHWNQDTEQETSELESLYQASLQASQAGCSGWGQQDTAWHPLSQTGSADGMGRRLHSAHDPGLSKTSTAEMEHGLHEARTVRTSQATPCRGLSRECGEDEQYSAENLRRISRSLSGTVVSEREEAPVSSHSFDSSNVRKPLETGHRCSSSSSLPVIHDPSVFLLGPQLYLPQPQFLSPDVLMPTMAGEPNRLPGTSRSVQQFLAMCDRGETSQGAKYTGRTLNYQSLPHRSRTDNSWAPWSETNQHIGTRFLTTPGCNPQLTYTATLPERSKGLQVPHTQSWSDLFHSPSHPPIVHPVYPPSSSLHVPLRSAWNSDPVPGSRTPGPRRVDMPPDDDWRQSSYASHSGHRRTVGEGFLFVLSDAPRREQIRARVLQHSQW
Sequence of UniProt O00487 (O00487 whole entry): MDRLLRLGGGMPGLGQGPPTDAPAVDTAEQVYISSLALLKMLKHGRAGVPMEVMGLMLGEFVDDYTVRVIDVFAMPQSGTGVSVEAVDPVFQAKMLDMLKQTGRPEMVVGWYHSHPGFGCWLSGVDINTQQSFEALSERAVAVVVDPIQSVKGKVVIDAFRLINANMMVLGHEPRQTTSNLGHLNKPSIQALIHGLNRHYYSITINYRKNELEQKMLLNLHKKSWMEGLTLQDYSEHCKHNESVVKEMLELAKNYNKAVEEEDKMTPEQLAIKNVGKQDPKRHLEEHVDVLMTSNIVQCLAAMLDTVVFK
Sequence of USP7 (Q93009 whole entry, looked up): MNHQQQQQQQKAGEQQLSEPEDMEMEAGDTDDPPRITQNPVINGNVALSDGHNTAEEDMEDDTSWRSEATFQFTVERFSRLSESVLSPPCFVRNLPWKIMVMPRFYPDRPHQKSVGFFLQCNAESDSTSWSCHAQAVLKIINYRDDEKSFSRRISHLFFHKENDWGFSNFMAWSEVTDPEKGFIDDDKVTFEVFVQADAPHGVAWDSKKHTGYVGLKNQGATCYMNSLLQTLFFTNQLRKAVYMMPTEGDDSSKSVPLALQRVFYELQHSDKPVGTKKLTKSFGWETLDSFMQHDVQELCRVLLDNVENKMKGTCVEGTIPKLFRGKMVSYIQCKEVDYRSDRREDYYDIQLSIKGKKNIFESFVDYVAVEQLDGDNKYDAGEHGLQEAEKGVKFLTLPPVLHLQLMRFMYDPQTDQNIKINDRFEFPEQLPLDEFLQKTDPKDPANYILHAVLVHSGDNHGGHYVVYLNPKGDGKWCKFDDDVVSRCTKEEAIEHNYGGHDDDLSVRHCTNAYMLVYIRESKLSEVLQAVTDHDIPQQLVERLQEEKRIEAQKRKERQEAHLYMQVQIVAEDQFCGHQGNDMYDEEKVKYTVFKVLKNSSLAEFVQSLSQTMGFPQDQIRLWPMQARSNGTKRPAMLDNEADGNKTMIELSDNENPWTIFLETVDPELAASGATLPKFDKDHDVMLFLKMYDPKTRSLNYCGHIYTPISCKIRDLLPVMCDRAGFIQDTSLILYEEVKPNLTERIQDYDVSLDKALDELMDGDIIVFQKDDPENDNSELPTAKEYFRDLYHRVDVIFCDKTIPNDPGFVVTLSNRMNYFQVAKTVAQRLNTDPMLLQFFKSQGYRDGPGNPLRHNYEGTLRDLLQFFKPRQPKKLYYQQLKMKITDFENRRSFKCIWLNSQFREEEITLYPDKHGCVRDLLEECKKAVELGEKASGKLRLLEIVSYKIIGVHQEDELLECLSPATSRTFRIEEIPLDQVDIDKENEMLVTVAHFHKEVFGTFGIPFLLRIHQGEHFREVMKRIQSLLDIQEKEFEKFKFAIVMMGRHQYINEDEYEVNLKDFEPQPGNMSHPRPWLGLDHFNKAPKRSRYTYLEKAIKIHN
Sequence of USP46 (P62068 whole entry): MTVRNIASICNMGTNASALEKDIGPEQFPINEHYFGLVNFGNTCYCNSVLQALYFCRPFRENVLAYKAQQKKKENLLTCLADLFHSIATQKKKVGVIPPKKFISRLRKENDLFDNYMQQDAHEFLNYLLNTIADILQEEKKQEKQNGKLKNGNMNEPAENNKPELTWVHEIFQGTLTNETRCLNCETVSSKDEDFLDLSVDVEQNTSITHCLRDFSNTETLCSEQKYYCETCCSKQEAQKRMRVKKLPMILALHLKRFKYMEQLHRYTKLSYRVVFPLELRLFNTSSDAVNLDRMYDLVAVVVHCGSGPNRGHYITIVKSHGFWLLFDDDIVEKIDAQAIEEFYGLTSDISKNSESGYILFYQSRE

O=C(CCl)N1CCN(c2nc3ccccc3o2)CC1
active: [7] -1.99
inactive: [1] 0.952 | [2] -0.372 | [3] -0.362 | [4] -0.829 | [5] -0.993 | [6] -0.173 | [8] -0.223 | [9] -0.248 | [10] -0.0834
